Data on 16 compounds can be found in PubChem BioAssay (NCI).

What all share (assay): NCI-60 one-dose screen, 48 h (100 = growth as untreated, 0 = no growth, -100 = all killed)
Common to all, as to conditions: 10 µM

For test [1], the system named is HCT-15 colon.
Test [2] has as its system HT29 colon.
For test [3], the system named is SNB-75 CNS.
In test [4] the test system is SNB-19 CNS.
Test [5] concerns U251 CNS.
Test [6] has as its system PC-3 prostate.
The test system of test [7] is SK-MEL-5 melanoma.
The test system of test [8] is UACC-62 melanoma.
For test [9], the system named is LOX IMVI melanoma.
Test [10] has as its system SK-MEL-28 melanoma.
Test [11] deals with SK-MEL-2 melanoma.
The subject of test [12] is EKVX NSCLC.
Test [13] concerns UO-31 renal.
Test [14] deals with TK-10 renal.
The subject of test [15] is ACHN renal.
Test [16] concerns CAKI-1 renal.
In test [17] the test system is A498 renal.
The test system of test [18] is CCRF-CEM leukemia.
The test system of test [19] is MOLT-4 leukemia.
The test system of test [20] is SN12C renal.

This is part of a sample that, as a whole, favours compounds with a hit. Of some 83,000 tested, about 20% had one in any assay.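 Negative percent growth values reflect cell death: -40 means 40% of the cells present at the start died, and -100 means all died.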 Unmarked numbers belong to inactive results. The source made the active and inactive calls. How the source made its calls: active means growth percent below 10; inactive means the rest.

With `O=C(CSc1nnc(-c2ccc(Cl)cc2)o1)c1ccccc1`, the growth in test [1] is 99%; in test [2], 96.1%; in test [3] it was 98.3%; in test [4], 101%; in test [5], 96%; in test [6], 86.9%. Besides, the growth in test [7] is 91.7%; in test [8], 92.4%; in test [9], 94.3%; in test [10], 102%; in [11], 104%; in test [12], 102%. Moreover, the growth was 98.1% in test [13]; 97.5% in [14]; 101% in test [15]; 99.3% in test [16]; 106% in test [17]; 94.3% in test [18]. The growth in test [19] was 104%.
Consider `CCCCCc1cc[n+](CC(=O)c2ccc(Cl)cc2)cc1`, for which the growth was 98.5% in test [1]; 64.7% in test [2]; 84.4% in test [3]; 96.7% in test [4]; 97.8% in test [5]; 85.7% in test [6]. In addition, the growth in [7] is 94.9%; in test [8], 82.8%; in [9] it was 87.4%; in [10] it was 101%; in test [11], 109%; in test [12], 93.1%. Further, the growth in test [13] was 91.2%; in [14], 98.4%; in test [15] it was 99%; in test [16] it was 92.5%; in test [17], 63.1%; in test [18], 102%. In test [19], the growth is 92.7%.
Consider `COc1ccc2oc(=O)cc(C(c3ccc[nH]3)c3ccc[nH]3)c2c1`, for which the growth is 9.01% (active) in [1]; -10.5% (active) in [2]; 29.6% in [3]; 22.1% in test [4]; -7.61% (active) in test [5]; 20.3% in test [6]. For the same compound, the growth in [7] was -31.4% (active); in [8] it was 30.7%; in [9], 7.59% (active); in [10], 37.7%; in test [11] it was 5.1% (active); in test [12], 32.7%. In addition, the growth was 16.9% in test [13]; 26.4% in [14]; 17.3% in test [15]; 15.2% in test [16]; -8.63% (active) in test [17]; 11.3% in [18].
Turning to `COc1cc(Cn2c(-c3ccccc3)cc3c2-c2oncc2CC3)cc(OC)c1`, the growth in test [1] was 15.3%; in test [2], -8.38% (active); in test [3], 19.5%; in test [4], 34.8%; in [5], 18%; in [6], 19.2%. In addition, the growth in test [7] is 5.07% (active); in [8] it was 31.6%; in test [9], 27.3%; in test [10] it was 50.1%; in test [11], 22.3%; in [12], 43.7%. The growth in test [20] is 24.3%; in test [13], 9.92% (active); in test [15] it was 34.7%; in [16], 18%; in [17], -14.7% (active); in [18], 11.3%. Also, in [19], the growth was 12.2%.
In the case of `COCCOC(=O)NC(=O)Nc1ccc(/C(=N/O)c2ccc(Cl)cc2)cc1`, the growth in test [1] is 9.7% (active); in test [2], -20.5% (active); in test [3], 19.9%; in test [4], 31.4%; in [5], 17.9%; in [6] it was 26.1%. Moreover, the growth is -17.2% (active) in test [7]; 15.7% in test [8]; 22.5% in test [9]; 69.1% in [10]; 18.7% in [11]; 29.6% in [12]. Moreover, the growth is 36.8% in test [13]; 62.6% in [14]; 39% in [15]; 30.6% in [16]; -14.2% (active) in [17]; 8.24% (active) in [18]. In addition, the growth in [19] was 9.91% (active).
As to `NC(=O)c1ccc(Br)o1`, the growth in test [1] is 94.1%; in test [2] it was 95.7%; in test [3], 95.3%; in test [4], 109%; in test [5] it was 105%; in test [6] it was 102%. Further, the growth is 102% in [7]; 101% in test [8]; 98.1% in [9]; 107% in [10]; 100% in [11]; 104% in [12]. Besides, the growth in test [13] is 93.2%; in test [14] it was 90.8%; in test [15] it was 103%; in [16], 102%; in test [17] it was 108%; in [18], 119%. The growth in [19] was 109%.
As to `NC1CCC(Nc2nc(NCc3ccc(-c4ccco4)nc3)c3ncn(C4CCCC4)c3n2)CC1` (stereo not given), the growth was 3.49% (active) in [1]; -21.9% (active) in test [2]; -46.9% (active) in test [3]; 14.2% in test [4]; 5.19% (active) in test [5]; -1.27% (active) in test [6]. For the same compound, the growth was -6.6% (active) in [7]; -31% (active) in [8]; -26.2% (active) in test [9]; 0.269% (active) in test [10]; -73.6% (active) in test [11]; -2.93% (active) in test [12]. The growth was 10.8% in test [13]; 3.91% (active) in [14]; 2.36% (active) in test [15]; 17.3% in test [16]; -70.8% (active) in test [17]; -0.411% (active) in test [18]. In addition, the growth in test [19] was -12.3% (active).
For `C/C(=N\NC(=O)c1sc(=S)n(C)c1N)c1cc2ccccc2o1`, the growth is 48% in test [1]; 36.6% in test [2]; 53% in [3]; 89.9% in test [4]; 56.5% in [5]; 45.5% in test [6]. For the same compound, the growth was 43.1% in [7]; 71.3% in [8]; 25.6% in test [9]; 71.8% in test [10]; 74.4% in [11]; 64.8% in test [12]. The growth in [20] was 72.2%; in test [14], 56.6%; in test [15], 59.7%; in test [16], 50%; in [17] it was 33.3%; in test [18] it was 51.2%. Further, the growth in test [19] was 35.7%.
Consider `CC1(C)CNC(=O)N1`, for which the growth in test [1] is 98.8%; in [2], 94.6%; in test [3], 94.4%; in test [4], 103%; in test [5], 97.4%; in [6], 93.3%. Also, the growth in [7] is 82.6%; in [8], 95.9%; in test [9], 107%; in test [10] it was 114%; in [11], 98.8%; in [12], 96%. Also, the growth in test [13] was 87.7%; in test [14] it was 97.7%; in test [15], 110%; in [16], 97.1%; in test [17], 95.5%; in test [18], 95.4%.
In the case of `CCCc1ccnc(NS(=O)(=O)c2ccc(N)cc2)n1`, the growth in test [1] was 105%; in test [2], 72.9%; in [3], 88.2%; in test [4], 76.6%; in test [5] it was 54.6%; in [6], 60.7%. Moreover, the growth is 84.3% in [7]; 85.7% in [8]; 82.9% in test [9]; 78.9% in test [10]; 97.7% in test [11]; 58.5% in test [12]. Besides, the growth in test [13] was 86.5%; in test [14] it was 93.4%; in test [15], 112%; in [16], 103%; in test [17], 79.2%; in [18] it was 46.4%.
For `CCCCCC(CCC)COC(=O)c1ccc(OC)cc1` (stereo not given), the growth in [1] was 99%; in [2], 101%; in test [3], 89.2%; in test [4], 112%; in test [5], 96%; in [6], 84.1%. The growth in test [7] was 104%; in test [8] it was 104%; in test [9] it was 94.5%; in test [10], 110%; in test [11], 96%; in test [12], 100%. Further, the growth in test [13] is 85.8%; in [14], 95.6%; in test [15], 106%; in test [16], 92.3%; in test [17], 109%; in test [18], 75.3%. The growth in test [19] was 100%.
For `CC(=O)OC1Oc2ccccc2-c2oc(=O)c(-c3ccc(F)cc3)cc21` (stereo not given), the growth is 95.8% in test [1]; 99% in test [2]; 71.8% in test [3]; 100% in test [4]; 76.2% in test [5]; 110% in test [6]. Moreover, the growth in [7] is -35.4% (active); in test [8] it was 50%; in test [9], 85.3%; in test [10], 96.7%; in [11], 86.2%; in test [12], 34.2%. For the same compound, the growth in [20] is 88.3%; in [14], 92.9%; in [15], 104%; in test [16], 93.1%; in test [17] it was -16.1% (active); in [18], 91.5%. Further, in test [19], the growth is 88.6%.
As for `COc1cc(/C=C/C(=O)c2cc(-c3ccc(C(F)(F)F)cc3)ccc2O)cc(OC)c1OC`, the growth in test [1] is 60%; in [2], 60.5%; in test [3] it was 78.6%; in test [4] it was 75.4%; in test [5], 69%; in test [6] it was 44.4%. Also, the growth in test [7] is 47.2%; in test [8] it was 53.5%; in test [9] it was 19.2%; in test [10] it was 92.2%; in [11], 70.1%; in test [12] it was 61.2%. In addition, the growth was 66.7% in test [20]; 46.7% in test [13]; 68.4% in test [15]; 47.2% in [16]; 82.6% in test [17]; 7.45% (active) in test [18]. Also, the growth in test [19] is 15.5%.
`Cc1ccc2c(c1)-c1cc(C)nn1-c1ccc(C#N)cc1O2`: the growth is 38.7% in [1]; 20% in test [2]; 48.8% in test [3]; 68.6% in test [4]; 46.9% in [5]; 66.2% in test [6]. In addition, the growth in test [7] was 75.9%; in test [8], 52.4%; in [9], 49.4%; in [10], 70.3%; in [11] it was 44.7%; in test [12], 65.7%. For the same compound, the growth in [13] is 47.4%; in test [14], 84.1%; in test [15] it was 91.5%; in test [16], 71.9%; in test [17], 47.2%; in test [18] it was 46.2%. Also, the growth in [19] was 49.6%.
Take `O=C1/C(=C/c2ccc(O)cc2O)N=C2SCCCN12`: the growth is 97.3% in [1]; 93.9% in test [2]; 96.2% in test [3]; 97% in test [4]; 99.2% in test [5]; 100% in [6]. Also, the growth in test [7] is 99.7%; in test [8] it was 97.4%; in [9] it was 102%; in test [10], 98.4%; in test [11], 109%; in [12], 96.3%. Moreover, the growth was 97.6% in test [13]; 88.4% in test [14]; 97.6% in [15]; 97.4% in test [16]; 90.1% in test [17]; 111% in [18].
Regarding `C/C(=N/NC(=O)c1sc(=S)n(C)c1N)c1cc2cc(Cl)ccc2o1`, the growth in test [1] is 92.6%; in [2] it was 92.9%; in test [3] it was 144%; in test [4], 98.8%; in test [5] it was 97.5%; in test [6], 101%. For the same compound, the growth was 11.3% in test [7]; 76.2% in test [8]; 72.9% in [9]; 128% in test [10]; 98.9% in test [11]; 98.5% in test [12]. In addition, the growth is 90.8% in test [20]; 101% in test [14]; 96% in test [15]; 117% in test [16]; -3.76% (active) in test [17]; 81.8% in test [18]. In test [19], the growth was 76.5%.
